Assay results as given in PubChem BioAssay (EPA / NIEHS).
Calls of active or inactive are those of the source. How the source made its calls: active means hit-call score of the fitted dose curve at least 0.9, where 1 is the maximum; inactive means score below 0.9.

Each molecule was assayed on Bcl-2 (BID) gene, BID (gene 637) (assay: LTEA_HepaRG_BID: Life Technologies and Expression Analysis (LTEA) Assay for Bcl-2 (BID) gene using HepaRG (AID 2283476)). Conditions: mRNA level, 48 h; actives raise or lower the signal.
Description: LTEA_HepaRG is a cell based, multiplexed-readout assay that uses HepaRG, a human liver cell line, with measurements taken at 48 hours after chemical dosing on a 96-well plate.LTEA_HepaRG_BID is one of 102 assay component(s) measured in the LTEA HepaRG cell culture assay. It is a marker of Cell proliferation, survival, death.Data from the assay component LTEA_HepaRG_BID was analyzed into 1 endpoint. This assay endpoint, LTEA_HepaRG_BID, was analyzed with bidirectional fitting relative to DMSO as the negative control and baseline of activity. Using a type of inducible reporter, measures of mRNA induction for gain or loss-of-signal activity can be used to understand regulation of transcription factor activity. To generalize the intended target to other relatable targets, this assay endpoint is annotated to the cell cycle intended target family, where the subfamily is Cell proliferation, survival, death.
A total of 1060 chemcials from the ToxCast library were tested in eight-point concentration-response experiments. Cell culture and cytotoxicity assays were conducted at Thermo Fisher Scientific's Custom Services facility (Madison, WI). A single lot of human HepaRG cells (Thermo Fisher Scientific, Frederick, MD) was used for the cell culture experiments. 96-well format collagen type I coated plates of human HepaRG cells were prepared using established methods. Briefly, cryopreserved HepaRG cells were thawed, plated at a density of approximately 100,000 cells/well in HepaRG Thaw, Plate, and General Purpose media (HPRG770, Thermo Fisher Scientific), and incubated for 48 hours. 0.5% DMSO was selected as vehicle control to balance the requisite need of DMSO in HepaRG cultures to maintain differentiation (for example, baseline metabolism, proportions of hepatocytes vs. cholangiocytes), while enabling further hepatic receptor pathway activation (for example, PXR and CAR) in response to chemical exposure. 48 hours after plating, the culture medium was replaced with HepaRG Serum-Free Incudtion Media. Cells were exposed to each test chemical in duplicate and maintained in CO2 incubators for another 48 hours. Chemical plates were thawed to room temperature and 200x concentrations of treatment groups were prepared. 8-point conentration-reponse curves were made with the highest exposure at 100 uM, followed by half-log dilutions, all in 0.5% DMSO. Each test plate contained variouse controls, induction positive controls (1mM phenobarbital), cytotoxicity positive controls ([…] aflatoxin B1), vehicle controls (0.5% DMSO), and total lysis controls (0.5% DMSO). Cell morphology images were taken using an Essen IncuCyte FLR automated microscope, with six 96-well plates imaged in about 24 minutes. Images were captured and exported and JPEG files. Spent culture media was transfered to black-well plates for the LDH assay, and remaining media was sorted at -80 C for later use. Cells were treated with RLT buffer and frozen until shipped for gene expression analysis. Total RNA was isolated from the cell suspension in 75 uL of Buffer RLT (Qiagen, Germantown, MD 20874) by Quintiles/Expression Analysis (Durham, NC) using a custom isolation procedure. Total RNA from each plate well was transferred to a preamplification plate. Fluidigm's 96.96 Dynamic ArrayTM (Fluidigm, Amsterdam, the Netherlands) technology was used for gene expression analyses by quantitative reverse transcription polymerase chain reaction (qRT-PCR, performed by Quintiles/Expression Analysis, Durham, NC)89. Standard TaqManTM Assays (Applied Biosystems/ThermoFisher Scientific, Foster City, CA) were used to assess the expression of 93 genes selected based on their selectivity and sensitivity to important hepatic receptors known to be modulated by environmental chemicals; importance in human hepatocyte functionality; and hepatotoxicity. […]
With `CN=C=S` the outcome was “inactive”.
In the case of `CNC(=O)Oc1cccc2ccccc12`, the outcome was “inactive”.
For `CCCCC(C#N)(Cn1cncn1)c1ccc(Cl)cc1` (stereo not given), the outcome was “inactive”.
With `CCNC(=O)NC(=O)C(C#N)=NOC` the AC50 was 234 nM (active).
`CCOc1nc(F)cc2nc(S(=O)(=O)Nc3c(Cl)cccc3Cl)nn12` was tested, and the outcome was “inactive”.
For `CSC(=O)c1c(C(F)F)nc(C(F)(F)F)c(C(=O)SC)c1CC(C)C`, the outcome was “inactive”.
With `O=c1n(Cl)c(=O)n(Cl)c(=O)n1Cl` the outcome was “inactive”.
In the case of `CCSC(=O)N1CCCCCC1`, the outcome was “inactive”.
`CC(C)Oc1cccc(NC(=O)c2ccccc2C(F)(F)F)c1` was tested, and the outcome was “inactive”.
In the case of `C=C(C)CN(CC)c1c([N+](=O)[O-])cc(C(F)(F)F)cc1[N+](=O)[O-]`, the outcome was “inactive”.
In the case of `O=P(O)(O)CCCl`, the outcome was “inactive”.
With `CO/N=C(/C1=NOCCO1)c1ccccc1Oc1ncnc(Oc2ccccc2Cl)c1F` the outcome was “inactive”.
For `CCCCC(O)(Cn1cncn1)c1ccc(Cl)cc1Cl` (stereo not given), the outcome was “inactive”.
`CC1(C)C(C=C(Cl)Cl)C1C(=O)OC(C#N)c1cccc(Oc2ccccc2)c1` (stereo not given) was tested, and the outcome was “inactive”.
For `CCN(CC)C(=O)C(C)Oc1cccc2ccccc12` (stereo not given), the outcome was “inactive”.
With `CCOC(=O)C(C)OC(=O)c1cc(Oc2ccc(C(F)(F)F)cc2Cl)ccc1[N+](=O)[O-]` (stereo not given) the outcome was “inactive”.
For `Cc1cc(C)nc(Nc2ccccc2)n1`, the outcome was “inactive”.
`CCOc1nc(C(Cl)(Cl)Cl)ns1` was tested, and the AC50 was 1330 nM (active).
`CC(C)N1C(=O)c2ccccc2NS1(=O)=O` was tested, and the outcome was “inactive”.
For `CC(C)N1C(=O)N(c2ccccc2)CSC1=NC(C)(C)C`, the outcome was “inactive”.
With `Nc1c(Cl)c(F)nc(OCC(=O)O)c1Cl` the outcome was “inactive”.
For `CCCC(=NOCC)C1=C(O)CC(CC(C)SCC)CC1=O` (stereo not given), the outcome was “inactive”.
In the case of `CCOc1cc(C(C)(C)C)ccc1C1COC(c2c(F)cccc2F)=N1` (stereo not given), the outcome was “inactive”.
In the case of `CCCCOCN(C(=O)CCl)c1c(CC)cccc1CC`, the outcome was “inactive”.
In the case of `O=C1C2CC=CCC2C(=O)N1SC(Cl)(Cl)Cl` (stereo not given), the outcome was “inactive”.
For `CC(C)NC(=O)N1CC(=O)N(c2cc(Cl)cc(Cl)c2)C1=O`, the outcome was “inactive”.
In the case of `CCCN(CC)CC1COC2(CCC(C(C)(C)C)CC2)O1` (stereo not given), the outcome was “inactive”.
`COP(=S)(OC)Oc1ccc([N+](=O)[O-])c(C)c1` was tested, and the outcome was “inactive”.
In the case of `CC(C)C1(C)N=C(c2ncccc2C(=O)O)NC1=O` (stereo not given), the outcome was “inactive”.
For `CCOP(=S)(OCC)Oc1nc(Cl)n(C(C)C)n1`, the outcome was “inactive”.
For `Cc1c(COC(=O)[C@@H]2[C@H](/C=C(\Cl)C(F)(F)F)C2(C)C)cccc1-c1ccccc1`, the outcome was “inactive”.
For `Cc1ccc(N=CN(C)C=Nc2ccc(C)cc2C)c(C)c1`, the outcome was “inactive”.
For `COCc1cnc(C2=NC(C)(C(C)C)C(=O)N2)c(C(=O)O)c1` (stereo not given), the outcome was “inactive”.
In the case of `COc1cc(Cl)c(OC)cc1Cl`, the outcome was “inactive”.
`COCC(=O)N(c1c(C)cccc1C)C(C)C(=O)OC` (stereo not given) was tested, and the outcome was “inactive”.
`CS(=O)(=O)c1ccc(C(=O)C2C(=O)CCCC2=O)c([N+](=O)[O-])c1` was tested, and the outcome was “inactive”.
`CCOP(=O)(OCC)Oc1nc(Cl)c(Cl)cc1Cl` was tested, and the outcome was “inactive”.
`Cn1c(-c2ccccc2)cc(-c2ccccc2)[n+]1C` was tested, and the AC50 was 80000 nM (active).
With `CC(C)Nc1nc(Cl)nc(NC(C)C)n1` the outcome was “inactive”.
For `COC(=O)N(C(=O)N1CO[C@@]2(C(=O)OC)Cc3cc(Cl)ccc3C2=N1)c1ccc(OC(F)(F)F)cc1`, the outcome was “inactive”.
